# PubChem BioAssay (NCATS)
# Inconclusive results are not listed. A call without a number means that no potency is given here. The source made the active and inactive calls. Unless noted, calls come from the whole dose curve; as a rule, active = well fitted curve in the direction sought with a large enough effect; inconclusive = small, poorly fitted or top-dose-only effect, or another doubt; inactive = no such curve, though single readings can be large; an effect the other way counts as inactive or inconclusive.
# How the values were obtained:
# [1] = AP1 Signaling Pathway (AID 357; active = well fitted curve in either direction with a large enough effect, not every such curve was filed as active;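 note: ME-180 reporter cells stimulated with EGF at its EC50 level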)
# Outline: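 First, ME-180 AP-1-bla cells were cultured overnight at 37 °C in low-serum Opti-MEM. Next, titrated compounds with EC50 EGF were incubated 5 hours. Finally, CCF4 was added for 2.5 hours and the 460/530 nm ratio recorded.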
# [2] = Stat Signaling Pathway (AID 446; active = well fitted curve in either direction with a large enough effect, not every such curve was filed as active;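 note: ME-180 cervical cancer cells given 40 pM IL-6 alongside compound; SIE-controlled beta-lactamase reporter measured as 460/530 nm FRET emission ratio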)
# Outline: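 Normalization used AC90 stimulation (300 pM IL-6) and AC90 inhibition (125 nM pan-JAK inhibitor at 40 pM IL-6). The underlying signal is SIE-driven beta-lactamase in ME-180 cells after 5 h IL-6 exposure with compound.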
# [3] = molecular target: Glucocorticoid receptor (Homo sapiens) (UniProt P04150); assay: GR-GFP Redistribution (AID 450;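 active = compounds whose dose series gives a full or clear partial fitted curve of increased nuclear translocation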; note: potency is the fitted concentration of half-maximal effect); settings: U2OS GR-GFP nuclear translocation, laser cytometry, 2 h
# [4] = molecular target: Glucocorticoid receptor (Homo sapiens) (UniProt P04150); assay: GR-EFC Redistribution (AID 451; calls by dose curve; note: potency is the fitted concentration of half-maximal effect); settings: CHO-K1 GR-EFC translocation, beta-gal luminescence, 2 h
# Outline: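 Translocation of GR-ED fusion to nuclear EA restores b-gal, read by luminescence after 1 h room-temperature detection. Engineered CHO-K1 biosensor cells, 1,000/well, exposed 2 h at 37 C to titrations up to 46 uM final.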
# [5] = molecular target: Mitogen-activated protein kinase 10 (Mus musculus) (UniProt Q61831); assay: JNK3 AlphaScreen Assay (AID 530; active = well fitted curve in either direction with a large enough effect, not every such curve was filed as active;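 note: kinase came from lysate of stimulated human HepG2 cells; signal reports phosphorylation of biotinylated GST-cJun 1-79 at Ser73 with 10 µM ATP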)
# Outline: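 qHTS titrations with 15 min compound pre-incubation before adding ATP (10 uM final). Read-out: AlphaScreen of Ser73-phosphorylated biotin-GST-cJun using HepG2 lysate JNK3 activated by IL-1β and TNFα.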
# [6] = molecular target: 3',5'-cyclic-AMP phosphodiesterase 4B (Homo sapiens) (UniProt Q07343); assay: qHTS Assay for Inhibitors of PDE-IV (AID 607; active = well fitted activation curve with a large enough effect in the main read-out, with a control signal flat, not every such curve was filed as active)
# Outline: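 HEK293 ACTOne cells with CNG channel (1000/well), endogenous PDE4; membrane potential dye, compounds up to 22.9 uM final. Fluorescence Ex 535/Em 590; RO 20-1724 (100 uM final) as reference.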
# [7] = qHTS Assay for Lipid Storage Modulators (AID 1519; calls by dose curve); settings: Drosophila S3 cells, BODIPY lipid droplet/cell ratio, laser cytometry, cells loaded with oleic acid; for activity change, negative = inhibition: at 25.7 µM (top of the series)
# Outline: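 Cells seeded at 5,000 per well were treated with compounds over a concentration series and loaded with oleic acid (400 uM, as added). Lipid droplet fluorescence (488 nm excitation, 500-530 nm channel) was read by laser-scanning cytometry and normalized to 20 uM Triacsin C.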
# [8] = molecular target: Ubiquitin carboxyl-terminal hydrolase 1 (Homo sapiens) (UniProt O94782); assay: Inhibitors of USP1/UAF1: Pilot qHTS (AID 504865);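 note: rhodamine fluorescence freed from ubiquitin-rhodamine substrate followed over time; top concentration of the series differs between compounds; nearly all actives have a fitted effect of over 35% in size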
# Outline: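 USP1/UAF1 complex (1nM) preincubated with compound 15 min at room temperature, then Ub-Rho substrate (150nM final) added. Fluorescence read kinetically at 480/540 nm, 6 reads every 60 seconds. Buffer: 50mM HEPES pH 7.8, 0.5mM EDTA, 0.1 mg/ml BSA, 1mM TCEP, 0.01% Tween-20.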
# [9] = NFAT Signaling Pathway (AID 444; active = well fitted curve in either direction with a large enough effect, not every such curve was filed as active;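 note: carbachol stimulus at about its EC50 of 1 µM final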); settings: Jurkat NFAT-bla M1, carbachol, beta-lactamase ratio, 5 h; at 17.2 µM (top of the series) unless noted
# Outline: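 Read-out: CCF4 FRET ratio (460 nm/530 nm) after 1 h RT dye loading, used for %activity and AC50 from titration series. Cells: Jurkat NFAT-β-lactamase/M1 line, treated with compound plus 1 uM carbachol for 5 h, 37 °C.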
# [10] = S16 Schwann cell viability assay (CellTiter-Glo assay) (AID 624031);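 note: cellular ATP luminescence as a viability measure; nearly all actives have a fitted effect of over 70% in size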
# Outline: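 Native S16 rat Schwann cells, 500-750 cells/well in DMEM with 10% FBS, dosed with compound after overnight culture and incubated 24h at 37 degree Celsius/5% CO2. Viability by CellTiter-Glo luminescence; % activity normalized to no-cell wells and DMSO-treated cells.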
# [11] = qHTS profiling for inhibitors of Plasmodium falciparum proliferation (AID 504749); note: nearly all actives have a fitted effect of over 60% in size; note: potency is the fitted concentration of half-maximal effect; settings: P. falciparum in erythrocytes, SYBR Green DNA, 72 h, at 12.8 µM (top of the series)
# Outline: (§1)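 SYBR Green fluorescence of parasite DNA, read after lysis and overnight dark incubation, measured growth over 72 h in erythrocyte culture at 0.3% parasitemia and 2.5% hematocrit. Data normalised to DMSO and 0.29 uM artemisinin, with plate-drift correction.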
# [12] = test system: AS120; assay: as above; settings: P. falciparum in erythrocytes, SYBR Green DNA, 72 h; series mostly up to 12.8 µM
# Outline: as §1
# [13] = test system: C2A; assay: as above; settings: P. falciparum in erythrocytes, SYBR Green DNA, 72 h; series mostly up to 12.8 µM
# Outline: as §1
# [14] = test system: CP237; assay: as above; settings: P. falciparum in erythrocytes, SYBR Green DNA, 72 h; series mostly up to 12.8 µM
# Outline: as §1
# [15] = test system: CP238; assay: as above; settings: P. falciparum in erythrocytes, SYBR Green DNA, 72 h; series mostly up to 12.8 µM
# Outline: as §1
# [16] = test system: CP252; assay: as above; settings: P. falciparum in erythrocytes, SYBR Green DNA, 72 h; series mostly up to 12.8 µM
# Outline: as §1
# [17] = test system: FAB9; assay: as above; settings: P. falciparum in erythrocytes, SYBR Green DNA, 72 h; series mostly up to 12.8 µM
# Outline: as §1
# [18] = test system: HB3; assay: as above; settings: P. falciparum in erythrocytes, SYBR Green DNA, 72 h; series mostly up to 12.8 µM
# Outline: as §1
# [19] = test system: JCK; assay: as above; settings: P. falciparum in erythrocytes, SYBR Green DNA, 72 h; series mostly up to 12.8 µM
# Outline: as §1
# [20] = test system: PAD; assay: as above; settings: P. falciparum in erythrocytes, SYBR Green DNA, 72 h; series mostly up to 12.8 µM
# Outline: as §1
# [21] = measured here: cell count channel max response
# [22] = measured here: lipid channel max response
# Sequence of Glucocorticoid receptor (Homo sapiens) (P04150 whole entry, looked up, the tested form may be a part): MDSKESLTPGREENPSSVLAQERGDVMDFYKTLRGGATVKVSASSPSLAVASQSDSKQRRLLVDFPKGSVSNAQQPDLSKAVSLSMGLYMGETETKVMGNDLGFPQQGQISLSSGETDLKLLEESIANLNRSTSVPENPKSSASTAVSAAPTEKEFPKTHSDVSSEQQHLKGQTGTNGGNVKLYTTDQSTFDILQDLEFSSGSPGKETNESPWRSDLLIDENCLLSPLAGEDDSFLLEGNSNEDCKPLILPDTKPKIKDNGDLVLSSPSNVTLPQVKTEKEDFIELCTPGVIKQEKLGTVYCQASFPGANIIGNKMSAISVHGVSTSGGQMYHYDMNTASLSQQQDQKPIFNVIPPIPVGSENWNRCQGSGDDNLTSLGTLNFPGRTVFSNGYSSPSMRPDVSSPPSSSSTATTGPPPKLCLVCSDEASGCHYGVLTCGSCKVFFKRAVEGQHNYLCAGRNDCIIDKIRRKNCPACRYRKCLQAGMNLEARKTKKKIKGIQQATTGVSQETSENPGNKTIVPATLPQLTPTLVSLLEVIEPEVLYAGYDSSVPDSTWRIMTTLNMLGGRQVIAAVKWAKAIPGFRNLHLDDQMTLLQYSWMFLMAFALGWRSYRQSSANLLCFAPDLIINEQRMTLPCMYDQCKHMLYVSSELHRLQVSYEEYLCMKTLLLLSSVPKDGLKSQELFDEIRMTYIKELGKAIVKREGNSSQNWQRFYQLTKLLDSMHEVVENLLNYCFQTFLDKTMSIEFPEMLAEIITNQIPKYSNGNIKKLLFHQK
# Sequence of 3',5'-cyclic-AMP phosphodiesterase 4B (Homo sapiens) (Q07343 whole entry, looked up): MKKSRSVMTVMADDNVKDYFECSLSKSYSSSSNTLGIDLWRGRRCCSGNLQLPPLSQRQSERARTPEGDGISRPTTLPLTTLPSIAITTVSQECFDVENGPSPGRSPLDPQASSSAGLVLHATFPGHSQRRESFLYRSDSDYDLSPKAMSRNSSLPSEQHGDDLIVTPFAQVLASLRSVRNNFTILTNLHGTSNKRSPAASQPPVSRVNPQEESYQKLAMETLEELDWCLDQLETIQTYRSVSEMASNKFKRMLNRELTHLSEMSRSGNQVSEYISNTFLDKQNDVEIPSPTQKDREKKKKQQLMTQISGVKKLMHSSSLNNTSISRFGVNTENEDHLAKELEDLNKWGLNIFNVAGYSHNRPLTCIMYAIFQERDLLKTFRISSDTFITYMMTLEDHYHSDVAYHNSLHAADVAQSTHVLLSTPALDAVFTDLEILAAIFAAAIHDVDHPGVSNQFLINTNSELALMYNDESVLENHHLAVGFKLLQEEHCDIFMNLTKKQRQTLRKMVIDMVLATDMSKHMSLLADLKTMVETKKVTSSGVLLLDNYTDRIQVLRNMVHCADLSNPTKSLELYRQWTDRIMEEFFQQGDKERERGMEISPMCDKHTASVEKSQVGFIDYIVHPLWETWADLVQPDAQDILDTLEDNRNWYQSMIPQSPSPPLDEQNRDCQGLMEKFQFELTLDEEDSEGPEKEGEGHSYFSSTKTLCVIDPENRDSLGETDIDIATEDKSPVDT
# Sequence of Ubiquitin carboxyl-terminal hydrolase 1 (Homo sapiens) (O94782 whole entry, looked up): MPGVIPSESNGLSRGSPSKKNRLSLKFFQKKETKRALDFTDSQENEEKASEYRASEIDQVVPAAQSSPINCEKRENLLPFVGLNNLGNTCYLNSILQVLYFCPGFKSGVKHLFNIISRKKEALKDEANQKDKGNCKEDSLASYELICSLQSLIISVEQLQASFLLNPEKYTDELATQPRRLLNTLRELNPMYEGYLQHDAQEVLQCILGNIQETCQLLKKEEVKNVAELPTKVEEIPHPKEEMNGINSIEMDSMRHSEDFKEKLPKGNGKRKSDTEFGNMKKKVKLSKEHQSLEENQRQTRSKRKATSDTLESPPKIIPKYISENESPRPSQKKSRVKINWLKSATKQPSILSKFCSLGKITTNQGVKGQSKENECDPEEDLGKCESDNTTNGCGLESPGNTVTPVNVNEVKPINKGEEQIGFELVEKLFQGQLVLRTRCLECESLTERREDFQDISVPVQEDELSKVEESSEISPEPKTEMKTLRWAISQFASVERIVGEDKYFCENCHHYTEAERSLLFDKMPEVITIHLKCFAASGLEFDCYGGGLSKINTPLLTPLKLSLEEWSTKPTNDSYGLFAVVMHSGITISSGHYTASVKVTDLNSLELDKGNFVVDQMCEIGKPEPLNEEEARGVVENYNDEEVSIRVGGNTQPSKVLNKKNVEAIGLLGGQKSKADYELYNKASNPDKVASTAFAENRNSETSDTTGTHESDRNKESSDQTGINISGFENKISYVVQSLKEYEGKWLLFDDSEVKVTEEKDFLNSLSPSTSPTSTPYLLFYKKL
compound,measurement,setting,value
CC(=O)Nc1cc2ccccc2oc1=O,outcome,[1],inactive
same,outcome,[2],inactive
same,Potency,[3],> 20.6 µM (inactive)
same,Potency,[4],> 20.6 µM (inactive)
same,Potency,[5],inactive
same,outcome,[6],inactive
same,"activity change, negative = inhibition",[7],2.36% (inactive)
same,max response,[7]; [21],-14.5%
same,max response,[7]; [22],-11.4%
same,Potency,[8],inactive
C[C@H](N[C@@H](C)COc1ccccc1)[C@H](O)c1ccc(O)cc1,"activity change, negative = inhibition",[9],-9.06% (inactive)
same,outcome,[2],inactive
same,Potency,[3],> 20.6 µM (inactive)
same,Potency,[4],> 20.6 µM (inactive)
same,Potency,[5],inactive
same,outcome,[6],inactive
same,"activity change, negative = inhibition",[7],0.23% (inactive)
same,max response,[7]; [21],-4.01%
same,max response,[7]; [22],-3.47%
same,Potency,[8],inactive
same,outcome,[10],inactive
same,"activity, negative = inhibition",[11]; parasite line A,2.67% (inactive)
same,"activity, negative = inhibition",[11]; parasite line B,10.2% (inactive)
same,Potency,[12],inactive
same,Potency,[13],inactive
same,Potency,[14],3.55 µM (active)
same,Potency,[15],inactive
same,Potency,[16],inactive
same,Potency,[17],inactive
same,Potency,[18],inactive
same,Potency,[19],inactive
same,Potency,[20],inactive
OCCOCCN1CCN([C@@H](c2ccccc2)c2ccc(Cl)cc2)CC1,outcome,[1],inactive
same,outcome,[2],inactive
same,Potency,[5],inactive
same,outcome,[6],inactive
same,"activity change, negative = inhibition",[7],-0.885% (inactive)
same,max response,[7]; [21],8.41%
same,max response,[7]; [22],6.93%
same,Potency,[8],inactive
CO[C@]1(NC(=O)[C@H](C(=O)O)c2ccc(O)cc2)C(=O)N2C(C(=O)O)=C(CSc3nnnn3C)CO[C@H]21,"activity change, negative = inhibition",[9],6.17% (inactive)
same,outcome,[2],inactive
same,Potency,[3],> 20.6 µM (inactive)
same,Potency,[4],> 20.6 µM (inactive)
same,Potency,[5],inactive
same,"activity change, negative = inhibition",[7],-4% (inactive)
same,max response,[7]; [21],-7.15%
same,max response,[7]; [22],-8.95%
same,Potency,[8],inactive
same,outcome,[10],inactive
same,"activity, negative = inhibition",[11]; parasite line A,8.42% (inactive)
same,"activity, negative = inhibition",[11]; parasite line B,2.41% (inactive)
same,Potency,[12],inactive
same,Potency,[13],inactive
same,Potency,[14],inactive
same,Potency,[15],inactive
same,Potency,[16],inactive
same,Potency,[17],inactive
same,Potency,[18],inactive
same,Potency,[19],inactive
same,Potency,[20],inactive
CCN[C@@H]1CN(CCCOC)S(=O)(=O)c2sc(S(N)(=O)=O)cc21,outcome,[1],inactive
same,outcome,[2],inactive
same,Potency,[3],> 20.6 µM (inactive)
same,Potency,[4],> 20.6 µM (inactive)
same,Potency,[5],inactive
same,outcome,[6],inactive
same,"activity change, negative = inhibition",[7],1.92% (inactive)
same,max response,[7]; [21],-3.42%
same,max response,[7]; [22],-8.18%
same,Potency,[8],inactive
same,outcome,[10],inactive
same,"activity, negative = inhibition",[11]; parasite line A,-7.28% (inactive)
same,"activity, negative = inhibition",[11]; parasite line B,4.88% (inactive)
same,Potency,[12],inactive
same,Potency,[13],inactive
same,Potency,[14],inactive
same,Potency,[15],inactive
same,Potency,[16],inactive
same,Potency,[17],inactive
same,Potency,[18],inactive
same,Potency,[19],inactive
same,Potency,[20],inactive
CO[C@H]1[C@@H](OC(N)=O)[C@H](O)[C@@H](Oc2ccc3c(O)c(NC(=O)c4ccc(O)c(CC=C(C)C)c4)c(=O)oc3c2C)OC1(C)C,outcome,[1],inactive
same,outcome,[2],inactive
same,Potency,[3],> 20.6 µM (inactive)
same,Potency,[4],> 20.6 µM (inactive)
same,Potency,[5],inactive
same,outcome,[6],inactive
same,"activity change, negative = inhibition",[7],-1.82% (inactive)
same,max response,[7]; [21],-8.07%
same,max response,[7]; [22],-8.17%
same,Potency,[8],inactive
same,outcome,[10],inactive
same,"activity, negative = inhibition",[11]; parasite line A,4.79% (inactive)
same,"activity, negative = inhibition",[11]; parasite line B,-4.42% (inactive)
same,Potency,[12],inactive
same,Potency,[13],inactive
same,Potency,[14],inactive
same,Potency,[15],inactive
same,Potency,[16],inactive
same,Potency,[17],inactive
same,Potency,[18],inactive
same,Potency,[19],inactive
same,Potency,[20],inactive
C[C@@]12C=CC(=O)C=C1CC[C@H]1[C@H]3CC[C@](O)(C(=O)CO)[C@]3(C)CC(=O)[C@@H]12,outcome,[1],inactive
same,outcome,[2],inactive
same,Potency,[5],inactive
same,outcome,[6],inactive
same,"activity change, negative = inhibition",[7],-0.593% (inactive)
same,max response,[7]; [21],0.532%
same,max response,[7]; [22],0.96%
COc1cc2cc3c4cc(OC)c(OC)cc4cc[n+]3c(C)c2cc1OC,outcome,[1],inactive
same,outcome,[2],inactive
same,Potency,[3],> 20.6 µM (inactive)
same,Potency,[4],> 20.6 µM (inactive)
same,outcome,[6],inactive
same,"activity change, negative = inhibition",[7],0.187% (inactive)
same,max response,[7]; [21],-9.25%
same,max response,[7]; [22],-9.88%
same,Potency,[8],inactive
C[C@H](CCC(=O)O)[C@H]1CC[C@@H]2[C@H]3[C@@H](CC[C@@]21C)[C@]1(C)CC[C@H](O)C[C@@H]1C[C@@H]3O,outcome,[1],inactive
same,outcome,[2],inactive
same,Potency,[5],inactive
same,outcome,[6],inactive
same,"activity change, negative = inhibition",[7],0.999% (inactive)
same,max response,[7]; [21],-6.52%
same,max response,[7]; [22],-4.97%
same,Potency,[8],inactive
CC[N+]1(C)[C@@H]2CC[C@H]1CC(OC(=O)[C@H]1CC[C@@](C(=O)OC3C[C@H]4CC[C@@H](C3)[N+]4(C)CC)(c3ccccc3)c3ccccc31)C2 (some centres undefined),outcome,[1],inactive
same,outcome,[2],inactive
same,Potency,[3],> 20.6 µM (inactive)
same,Potency,[4],> 20.6 µM (inactive)
same,Potency,[5],inactive
same,outcome,[6],inactive
same,"activity change, negative = inhibition",[7],-4.59% (inactive)
same,max response,[7]; [21],-11.7%
same,max response,[7]; [22],-14.8%
same,Potency,[8],inactive
C[C@H](NCCC(c1ccccc1)c1ccccc1)c1ccccc1,outcome,[1],inactive
same,outcome,[2],inactive
same,Potency,[3],> 20.6 µM (inactive)
same,Potency,[4],> 20.6 µM (inactive)
same,Potency,[5],inactive
same,"activity change, negative = inhibition",[7],-3.52% (inactive)
same,max response,[7]; [21],-21.2%
same,max response,[7]; [22],-22.3%
same,Potency,[8],inactive
Cc1cccc(CN2CCN([C@@H](c3ccccc3)c3ccc(Cl)cc3)CC2)c1,outcome,[1],inactive
same,outcome,[2],inactive
same,Potency,[3],> 20.6 µM (inactive)
same,Potency,[4],> 20.6 µM (inactive)
same,Potency,[5],inactive
same,outcome,[6],inactive
same,"activity change, negative = inhibition",[7],-11.4% (inactive)
same,max response,[7]; [21],-11.7%
same,max response,[7]; [22],-24.7%
same,outcome,[10],inactive
same,Potency,[13],inactive
same,Potency,[14],inactive
same,Potency,[15],inactive
same,Potency,[16],inactive
same,Potency,[17],inactive
same,Potency,[19],inactive
CCC[C@H]1C[C@H](C(=O)N[C@H]([C@@H]2O[C@H](SC)[C@@H](O)[C@H](O)[C@@H]2O)[C@H](C)O)N(C)C1,outcome,[1],inactive
same,outcome,[2],inactive
same,Potency,[3],> 20.6 µM (inactive)
same,Potency,[4],> 20.6 µM (inactive)
same,Potency,[5],inactive
same,outcome,[6],inactive
same,"activity change, negative = inhibition",[7],0.0766% (inactive)
same,max response,[7]; [21],-10.3%
same,max response,[7]; [22],-10.9%
same,Potency,[8],inactive
